Measurements: the supplement of paper PMC13380429

Assays:
[1] = tested on: Vero E6 infected with SARS-CoV-2; assay: morphology score (similarity to uninfected cells); higher = more like uninfected cells; conditions: 24 h
[2] = tested on: Vero E6 infected with SARS-CoV-2; assay: SARS-CoV-2 infection rate relative to infected DMSO; higher = more infection, active = 60 or less; conditions: 24 h

| SMILES | morphology score [1] | SARS-CoV-2 infection rate [2] |
| --- | --- | --- |
| O=C(NC(NC(=S)Nc1ccc(F)c([N+](=O)[O-])c1)C(Cl)(Cl)Cl)C(c1ccccc1)c1ccccc1 (stereo not given) (0.833333 µM) | 0.0472 | 104% (inactive) |
| C[C@H](/C=C/[C@H](C)C(C)(C)O)[C@H]1CC[C@H]2/C(=C/C=C3C[C@@H](O)C[C@H](O)C3)CCC[C@]12C [paricalcitol] (10 µM) | 0.0995 | 104% (inactive) |
| COc1cc2c(cc1OC)-c1c/c(=N\c3c(C)cc(C)cc3C)n(C)c(=O)n1CC2 [trequinsin] (10 µM) | 0.541 | 87.5% (inactive) |
| COc1ccc(NS(=O)(=O)c2ccc(N)cc2)nn1 [sulfamethoxypyridazine] (10 µM) | 0.0793 | 110% (inactive) |
| O=C1NCC2(CCN(CCc3ccccc3)CC2)O1 [fenspiride] (10 µM) | 0.208 | 101% (inactive) |
| Cc1ccc(C(=O)Nc2ccc(CN3CCN(C)CC3)c(C(F)(F)F)c2)cc1C#Cc1cnc2cccnn12 [ponatinib] (10 µM) | 0.435 | 97% (inactive) |
| CCC(C(=O)O)c1ccc(CC(C)C)cc1 (stereo not given) [butibufen] (10 µM) | 0.268 | 108% (inactive) |
| N[C@@H](C[C@@H](F)C(=O)O)C(=O)O (10 µM) | 0.0323 | 110% (inactive) |
| CCCN(CCC)C(=O)Cc1c(-c2ccc(Cl)cc2)nc2ccc(Cl)cn12 [alpidem] (10 µM) | 0.0705 | 99.5% (inactive) |
| CN(c1ncccc1CNc1nc(Nc2ccc3c(c2)CC(=O)N3)ncc1C(F)(F)F)S(C)(=O)=O (0.833333 µM) | -0.119 | 106% (inactive) |
| O=C1N=C2SCCN2C(=O)C1Cc1ccc(Cl)cc1 (stereo not given) [nuclomedone] (10 µM) | 0.238 | 99% (inactive) |
| Cc1sc2c(c1C)C(c1ccc(Cl)cc1)=N[C@@H](CC(N)=O)c1nnc(C)n1-2 (0.833333 µM) | -0.0333 | 104% (inactive) |
| N#CCC1(n2cc(-c3ncnc4[nH]ccc34)cn2)CN(C2CCN(C(=O)c3ccnc(C(F)(F)F)c3F)CC2)C1 [itacitinib] (10 µM) | 0.22 | 97.5% (inactive) |
| c1coc(-c2nnc3sc(C4CCCCC4)nn23)c1 [cardionogen-1] (10 µM) | 0.254 | 89% (inactive) |
| CN1CCc2cc(Cl)c(O)cc2[C@@H](c2ccccc2)C1 (10 µM) | 0.0172 | 108% (inactive) |
| CC(=O)OC[C@H](N)C(=O)O [O-acetyl-L-serine] (10 µM) | 0.0719 | 88% (inactive) |
| NCC1(CC(=O)O)CCCCC1 [gabapentin] (10 µM) | -0.108 | 109% (inactive) |
| O=C(NCC1(N2CCN(c3ccccc3)CC2)CCOCC1)c1cccnc1Sc1ccccc1 (10 µM) | -0.047 | 112% (inactive) |
| CCCCc1ccc(NS(=O)(=O)c2ccc(F)cc2)cc1 (10 µM) | 0.122 | 102% (inactive) |
| Cc1cc(C(=O)N2Cc3cnn(C)c3Nc3ccccc32)ccc1CNC(=O)N1CCC[C@H]1C(=S)N1CCCN(C)CC1 (10 µM) | 0.0545 | 110% (inactive) |
| O=c1[nH]c2ccccc2n1C1CCN(CCCC(c2ccc(F)cc2)c2ccc(F)cc2)CC1 [pimozide] (10 µM) | 0.48 | 66.5% (inactive) |
| COc1ccc(/C=C2\CCCN=C2c2cccnc2)c(OC)c1 (10 µM) | 0.517 | 87% (inactive) |
| COc1cc2ncnc(Sc3nnc(C)s3)c2cc1OC (10 µM) | 0.403 | 102% (inactive) |
| Clc1cccc(C(c2ccc3[nH]cnc3c2)n2ccnc2)c1 (stereo not given) [liarozole] (10 µM) | 0.138 | 98% (inactive) |
| CCOc1ccccc1OC(c1ccccc1)C1CNCCO1 (stereo not given) [reboxetine] (10 µM) | -0.0871 | 113% (inactive) |
| COc1ccc([C@]2(C#N)CC[C@@H](C(=O)O)CC2)cc1OC1CCCC1 [cilomilast] (10 µM) | 0.246 | 104% (inactive) |
| CC(C)NC(=O)c1ccc(C#Cc2ccncc2)cn1 (10 µM) | 0.0135 | 102% (inactive) |
| Cc1ccccc1C(=O)c1ccc(Nc2ccc(Br)cc2N)cc1Cl (10 µM) | -0.138 | 102% (inactive) |
| N=C1N[C@H]2[C@H](CS[C@H]2CCCCC(=O)O)N1 [2-iminobiotin] (10 µM) | 0.0808 | 99% (inactive) |
| CN1CCN(c2ccc3[nH]c(-c4ccc5[nH]c(-c6ccc(O)cc6)nc5c4)nc3c2)CC1 [pibenzimol] (10 µM) | 0.0018 | 110% (inactive) |
